In the supplement of paper PMC8047044:
Counter-ions that a name gives are not always drawn.

Legend:
[1] = system: Neuro-2a; experiment: neurite formation score, plate-normalized to DMSO control mean 5.04 (score (0-8 scale)); higher = more or longer neurites; conditions: 1 µM
Procedure: (§1)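 Neuro-2a mouse neuroblastoma cells in PLL-coated 96-well plates were pre-treated for 1 h in DMEM(+) with each kinase inhibitor at 1 µM, then switched to serum-free DMEM(-) with inhibitor to induce neurite outgrowth and fixed about 2-3 h later. Three blinded observers scored neurite formation from 0 (no neurites) to 8 (long neurites on almost all cells).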

[2] = system: Neuro-2a; experiment: as above; conditions: 0.1 µM
Procedure: as §1, with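 “at 0.1” for “at 1”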

Row | SMILES | neurite formation score [1] | neurite formation score [2]
1 | O=C1NC(=O)/C(=C/c2cccc(C(F)(F)F)c2)S1 | 4.36 | 4.92
2 | CC[C@H](Nc1ncnc2[nH]cnc12)c1nc2cccc(F)c2c(=O)n1-c1ccccc1 [CAL-101 (Idelalisib, GS-1101)] | 4.57 | 4.71
3 | CN1CCC(COc2cnc(-c3cccc(Cn4nc(-c5cccc(C#N)c5)ccc4=O)c3)nc2)CC1 | 3.69 | 4.92
4 | COc1ccc(Cl)cc1NC(=O)Nc1cc(C)nc2ccccc12 | 3.91 | 5.04
5 | C=CC(=O)Nc1cc2c(Nc3ccc(F)c(Cl)c3)ncnc2cc1OCCCN1CCOCC1 [Canertinib (CI-1033)] | 4.57 | 4.71
6 | CNC(=O)CN1CCC(Oc2cc3c(Nc4cccc(Cl)c4F)ncnc3cc2OC)CC1 [AZD8931 (Sapitinib)] | 4.29 | 4.25
7 | O=C(NOCC1CC1)c1ccc(F)c(F)c1Nc1ccc(I)cc1Cl | 3.91 | 4.71
8 | O=C(NCCCNc1nc(Nc2cccc(NC(=O)N3CCCC3)c2)ncc1I)c1cccs1 | 5.24 | 4.54
9 | CNC(=O)c1cc(Oc2ccc(NC(=O)c3cccc(C(F)(F)F)c3)cc2)ccn1 | 3.57 | 5.54
10 | CCN1CCN(c2ccc(Nc3cc(N(C)C(=O)Nc4c(Cl)c(OC)cc(OC)c4Cl)ncn3)cc2)CC1 | 3.8 | 4.09
11 | CS(=O)(=O)c1ccc(-c2cnc(N)c(C(=O)Nc3ccccc3)n2)cc1 | 4.24 | 3.04
12 | N=C(N)NCCC(=O)O [3-Guanidinopropionic Acid] | 5.21 | 4.75
13 | Oc1cccc(-c2nc(N3CCOCC3)c3oc4ncccc4c3n2)c1 [PI-103 Hydrochloride] | 4.69 | 5.25
14 | C[C@H](Nc1ncnc2nc[nH]c12)c1cc2cccc(Cl)c2c(=O)n1-c1ccccc1 | 2.91 | 5.04
15 | O=C(Nc1cccc(Cl)c1)Nc1ncc(CCNc2ncnc3ccsc23)s1 [SNS-314 Mesylate] | 4.69 | 4.58
16 | C#Cc1cccc(Nc2ncnc3cc(OC)c(OCCCCCCC(=O)NO)cc23)c1 | 4.36 | 4.25
17 | NCC(=O)Nc1ccc(-n2nc(C(F)(F)F)cc2-c2ccc3c(ccc4ccccc43)c2)cc1 | 5.57 | 5.04
18 | C=CC(=O)Nc1cccc(Nc2nc(Nc3ccc(OCCOC)cc3)ncc2F)c1 | 4.91 | 4.71
19 | CN1C/C=C/CCOc2cccc(c2)-c2ccnc(n2)Nc2cccc(c2)C1 | 2.8 | 4.42

Row | SMILES | neurite formation score [1] | neurite formation score [2]
20 | Cc1ccc(F)c(NC(=O)Nc2ccc(-c3cccc4[nH]nc(N)c34)cc2)c1 [Linifanib (ABT-869)] | 3.14 | 3.76
21 | Cc1ncc(CCCN(C)C)cc1Nc1ncc2c(n1)-c1ccc(C(F)(F)F)cc1NC(=S)C2 | 5.29 | 4.92
22 | NC(=O)c1cccc(-c2cc(Nc3ccc(OC(F)(F)F)cc3)ncn2)c1 | 5.14 | 3.76
23 | CCCCCCCCc1ccc(CCC(N)(CO)CO)cc1 [Fingolimod (FTY720)] | 3.63 | 4.25
24 | CC(C)(C)c1nc2c3cc[nH]c(=O)c3c3cc(F)ccc3c2[nH]1 [Pyridone 6] | 3.69 | 5.25
25 | O=C(Nc1cccnc1)c1cc(-c2ccnc(F)c2)ccc1OCc1ccccc1 | 3.88 | 5.08
26 | CN(C)CCSSCCNC(=O)C1CCN(C(=O)CSc2ccc(Cl)cc2)CC1 | 3.63 | 4.58
27 | COc1cc(Nc2nc3ccccc3nc2NS(=O)(=O)c2ccc(NC(=O)c3ccc(C)c(OC)c3)cc2)cc(OC)c1 | 4.57 | 4.21
28 | Cc1csc(-c2nnc(Nc3ccc(Oc4ncccc4-c4ccnc(N)n4)cc3)c3ccccc23)c1 | 3.36 | 4.58
29 | CS(=O)(=O)CCNCc1ccc(-c2ccc3ncnc(Nc4ccc(OCc5cccc(F)c5)c(Cl)c4)c3c2)o1 [Lapatinib] | 4.24 | 4.88
30 | CCN(CC)CCNC(=O)c1c(C)[nH]c(/C=C2\C(=O)Nc3ccc(F)cc32)c1C [Sunitinib malate] | 5.57 | 5.21
31 | CC(C)(C)NS(=O)(=O)c1cncc(-c2cc(F)c3nc(N)nn3c2)c1 | 4.36 | 4.92
32 | CCN(CC)CCCC(C)Nc1nc(C)cc(Nc2ccc3nc(C)cc(N)c3c2)n1 (centres undefined) | 4.91 | 5.38
33 | Cc1c[nH]c(/C=C2\C(=O)Nc3ccccc32)c1CCC(=O)O | 6.02 | 5.92
34 | CCN(CCO)CCCOc1ccc2c(Nc3cc(CC(=O)Nc4cccc(F)c4)[nH]n3)ncnc2c1 [Barasertib (AZD1152-HQPA)] | 4.69 | 4.58
35 | NC(=O)c1ccc(-c2nc(-c3ccc4c(c3)OCCO4)c(-c3ccccn3)[nH]2)cc1 | 4.36 | 4.92
36 | O=C(Cc1ccc(-c2ccc(OCCN3CCOCC3)cc2)cn1)NCc1ccccc1 [KX2-391 dihydrochloride] | 0.692 | 0.584
37 | NC(=S)N/N=C/c1ncccc1N [Triapine] | 4.88 | 3.75
